EWS-Fli block: EWS/Fli transcriptional activity inhibition | inhibition, % at 12.6 µM | hit rate 0.67% among 350,000 | A673 NR0B1-luciferase reporter, viability-normalised | AID 651661;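 active = mean inhibition of at least 50% after viability correction, with every replicate also passing that limit; inconclusive = mean reaches 50% but only one of two replicates passes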;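 also: firefly luciferase signal divided by Alamar Blue viability fluorescence both relative to DMSO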
PAX8 inh HTS: lowers PAX8-driven luciferase in RMG-I cells; RMG-I TPO-luciferase reporter, SteadyGlo, 24 h; inhibition, % at 12.6 µM; hit rate 1.2% among 360,000;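 active = mean replicate inhibition at least 60% with every replicate also reaching 60%; inconclusive = only one of the two criteria is met; inactive = mean below 60% and not all replicates reaching 60%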;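 also: luciferase light reporting Pax8 driven TPO promoter activity; plate controls were median of neutral control wells for no effect and mitoxantrone controls for full effect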
TROY NFkB inh: TROY signaling inhibition; Q293 LMP1-TROYcd NF-kB luciferase reporter, 4 h; inhibition, % at 10 µM; hit rate 0.98% among 360,000;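 active = compounds whose plate-normalised and pattern-corrected inhibition of the luciferase reporter signal at the single screening dose is 50% or more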
TWEAK-Fn14 inh: blocks TWEAK-Fn14 interaction in a reporter cell assay | TWEAK-stimulated Fn14 reporter cells, luciferase luminescence, 8 h | inhibition, % at 10 µM | hit rate 2% among 360,000; in the data active = inhibition above about 50%
LGR2 inh: blocks bursicon-induced cAMP signaling via Drosophila LGR2; hit rate 0.35% among 380,000; inhibition, % at 9.99 µM; AID 720647; HEK293 LGR2, CRE-luciferase, bursicon-stimulated, 4 h;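 active = drop in luminescence signal, shown as inhibition above about 50% in the replicate tests, limit read from the data, passing the limit was not always enough; inconclusive = probably only some replicates passing the limit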;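 also: agonist challenge used bursicon conditioned medium at about half maximal strength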
LMP1 NFkB inh: reduces LMP1-driven NF-kappaB luciferase signal | LMP1-induced NF-kappaB luciferase reporter cells, luminescence | inhibition, % at 12.5 µM | hit rate 0.69% among 350,000; in the data active = inhibition above about 41%; inconclusive = no clear call, values can overlap the other calls;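 also: 0% = neutral control wells and 100% = reference inhibitor control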
Numbers without * were called inactive; ? = inconclusive; · = no result given. Most compounds without a hit are left out; they make up all but 3.2% or so of the library.

SMILES | EWS-Fli block | PAX8 inh HTS | TROY NFkB inh | TWEAK-Fn14 inh | LGR2 inh | LMP1 NFkB inh
N=c1c(S(=O)(=O)c2ccc(Br)cc2)cc2c(=O)n3ccccc3nc2n1Cc1ccco1 | · | 1 | 29 | 46 | 10 | -5
N/C(=N\OC(=O)c1ccc(Cl)cc1)c1ccn[nH]1 | -1 | -21 | 39 | 51* | ? | 32
COc1ccc2c3c(n(C)c2c1)[C@@H](CO)N(C(=O)Cc1ccccc1)CC31CCN(C)CC1 | -2 | · | · | · | 3 | ·
COc1ccc(S(=O)(=O)Nc2ccc3c(c2)C(=O)N([C@H](C)CO)C[C@@H](C)[C@@H](CN(C)C(=O)Nc2ccc(C(F)(F)F)cc2)OCCCC[C@@H](C)O3)cc1 | 2 | 51 | · | · | 4 | ·
CC(C)(C)C(=O)Nc1ccc(/C=C/C(=O)c2ccco2)cc1 | 2 | -50 | 72* | 54* | 17 | 1
CCCC#Cc1cnc2c(c1)C(=O)N([C@@H](C)CO)C[C@H](C)[C@@H](CN(C)C(=O)c1ccccc1)O2 | 1 | -12 | · | · | 5 | ·
Cc1ccc(C)c(OCCn2cc(C(=O)O)c3ccccc32)c1 | 4 | 1 | 7 | 16 | -13 | -3
C[C@@H]1CN([C@@H](C)CO)C(=O)c2cc(NS(=O)(=O)c3ccccc3)ccc2O[C@@H](C)CCCCO[C@H]1CN(C)C(=O)Nc1ccc(C(F)(F)F)cc1 | -7 | -14 | · | · | -1 | ·
COc1ccc2c3c(n(C)c2c1)[C@H](CO)N(C(=O)Cc1ccccn1)CC31CN(CC2CCCCC2)C1 | -8 | 16 | · | · | -2 | ·
O=C(Nc1ccc(Cl)c(Cl)c1)c1cccc(S(=O)(=O)NCc2cccnc2)c1 | · | 16 | 64* | 90* | 6 | 29
Cc1ccc(-c2nc(-c3ccncc3)no2)c(Cl)c1 | 56* | -34 | 30 | 69* | 75* | 9
CN(C)c1ccc(/C=N/N=C2/NC(=O)/C(=C/c3ccc([N+](=O)[O-])cc3)S2)cc1 | · | -11 | 33 | 60* | · | 37
COc1cc(/C=C2/SC(=Nc3ccc(O)cc3)NC2=O)ccc1O | 54* | 56 | 40 | 60* | -20 | 9
CC(/C=N/NC(=O)c1cc(-c2ccncc2)nc2ccccc12)=C\c1ccco1 | · | · | 3 | 13 | -1 | 6
Cc1ccc(/C=C2\SC(=S)N(CCCC(=O)NC3CCCC3)C2=O)cc1 | · | 25 | -13 | 44 | -5 | 55*
C[C@H]1CN([C@@H](C)CO)C(=O)c2cc(C3=CCCCC3)cnc2O[C@H]1CN(C)Cc1ccc(C(=O)O)cc1 | -6 | -24 | · | · | 13 | ·
O=C(CN1C(=O)NC2NC(=O)NC21)N/N=C/c1ccccc1O (stereo not drawn) | -3 | -14 | -24 | -8 | -7 | 9
CCc1oc2ccccc2c1C(=O)c1cc(Br)c(O)c(Br)c1 | -5 | -12 | 52* | -29 | 38 | 12
COc1ccc(OC)c(NC(=O)c2nc(S(=O)(=O)Cc3ccccc3)ncc2Cl)c1 | · | 53 | 83* | 76* | 16 | -1
C[C@@H]1CN([C@H](C)CO)C(=O)c2cc(NC(=O)c3ccccc3)ccc2O[C@@H](C)CCCCO[C@@H]1CN(C)Cc1ccc(Cl)c(Cl)c1 | 2 | 51 | · | · | 15 | ·
CN1C(=O)c2cc(NS(=O)(=O)c3ccc(Cl)cc3)ccc2OC[C@@H]2O[C@@H](CC(=O)N3CCc4ccccc4C3)CC[C@@H]21 | 17 | 38 | · | · | 6 | ·
COCC(=O)N1[C@@H](CO)[C@@H]2c3ccccc3N(C(=O)C3CC3)C[C@@H]21 | -18 | -6 | · | · | 1 | ·
COc1ccccc1-c1cnc2c(c1)C(=O)N([C@H](C)CO)C[C@H](C)[C@H](CN(C)Cc1cncnc1)O2 | -17 | · | · | · | -10 | ·
C=CCNC(=O)[C@H]1[C@@H]2C(=O)O[C@@H](c3ccccc3)[C@@H](c3ccccc3)N2[C@@H](c2ccccc2OCCO)[C@]12C(=O)N(C(=O)OCCOC)c1ccc(C#CC3(O)CCCCCC3)cc12 | 12 | 53 | · | · | · | ·
NNC(=O)c1[nH]c2ccc(Cl)cc2c1-c1ccccc1 | 17 | 66* | 24 | 11 | 0 | 5
SMILES | EWS-Fli block | PAX8 inh HTS | TROY NFkB inh | TWEAK-Fn14 inh | LGR2 inh | LMP1 NFkB inh
C[C@@H]1CCCCO[C@H](CN(C)C(=O)C2CCCCC2)[C@H](C)CN([C@@H](C)CO)C(=O)c2cc(NS(=O)(=O)c3ccc(Cl)cc3)ccc2O1 | 12 | 76* | · | · | 23 | ·
Cn1cnc(S(=O)(=O)N2CC[C@@H]3[C@H]2c2cc(-c4ccccc4F)ccc2N[C@@H]3CO)c1 | -18 | -45 | · | · | -38 | ·
Cc1[nH]n(-c2ccccc2)c(=O)c1N=Nc1ccc(C(=O)O)cc1 | -2 | 17 | -27 | -8 | -11 | -12
CCOC(=O)/C(=C/c1c(C)n(C)c2ccc([N+](=O)[O-])cc12)C(C)=O | 7 | -7 | 50* | 73* | 36 | 9
c1ccc(-c2ccc3ncccc3n2)cc1 | -101 | -206 | 53* | -9 | -34 | ·
CCOC(=O)c1c(C)[nH]c(C(=O)N/N=C/c2ccc(OC)c(OC)c2)c1C | 48 | 16 | -8 | -16 | -8 | 4
Cc1nc(N2CCN(S(=O)(=O)c3ccccc3C#N)CC2)c2c(-c3cccs3)csc2n1 | 17 | 72* | 17 | 27 | 19 | 4
Cc1cc(/C=N/n2cnnc2)c(C)n1-c1ccc(Cl)cc1 | · | 20 | -25 | 3 | -7 | 3
COc1ccc(CN(C)C(=O)c2cccc(NC(=O)CC3SC(N4CCCCC4)=NC3=O)c2)c(OC)c1 (stereo not drawn) | 17 | 55 | 49 | 74* | 28 | ?
COc1cc(NC(=S)Nc2ccc3c(c2)OCCO3)cc(OC)c1OC | -30 | -10 | 57* | 36 | -90 | 7
CCOC(=O)c1ccc(NC(=S)N2CCSC2c2ccc(OC)cc2)cc1 (stereo not drawn) | · | -6 | 5 | 15 | 7 | 67*
O=C(Nc1cccc(F)c1)N1CCCCN2[C@H](CO)[C@H](c3ccc(C#Cc4ccccc4)cc3)[C@@H]2C1 | 6 | -41 | · | · | 16 | ·
C[C@@H]1CN([C@@H](C)CO)C(=O)c2cc(NC(=O)Nc3ccc(C(F)(F)F)cc3)ccc2O[C@@H](C)CCCCO[C@H]1CN(C)S(=O)(=O)c1ccccc1 | 6 | 55 | · | · | 1 | ·
O=C(C[C@H]1CC[C@H]2[C@@H](COC[C@@H](O)CN2Cc2cccc(Cl)c2)O1)NCC1CCCCC1 | 13 | 51 | · | · | -35 | ·
O=C(NC(=S)Nc1ccc(S(=O)(=O)NC2CCCCC2)cc1)c1cccs1 | 27 | 37 | 17 | 53* | 3 | 21
O=C(Nc1nc(-c2ccccc2)cs1)c1ccc2c(=O)n3c(nc2c1)CCCCC3 | 1 | -16 | 71* | 106* | 14 | 32
O=C(C[C@H]1C=C[C@@H](NC(=O)c2cccnc2)[C@H](CO)O1)NCCN1CCCCC1 | · | · | · | · | 3 | ·
CCCCC1Cc2[nH]c(=S)[nH]c(=O)c2C(c2ccc(F)cc2)O1 (stereo not drawn) | 7 | 95* | 1 | 18 | 13 | ·
Cc1ccc(S(=O)(=O)/C(=C/Cl)NC(=O)c2ccccc2)cc1 | · | 94* | -10 | 77* | 40 | -8

From PubChem BioAssay
